Experimental data: ChEMBL document CHEMBL4513216, “Probing the Open Global Health Chemical Diversity Library for Multistage-Active Starting Points for Next-Generation Antimalarials” (ACS Infect Dis, 2020)
The whole screen tested about 65,000 compounds, of which about 2,100 (3.2%) showed an effect of 50% or more. The median lay at about -52%. The entries come from a sample that favours strong results as a whole.

system: Plasmodium falciparum; test: Screen against P. falciparum Asexual Blood Stage (ABS), at 5uM; type: functional, Dd2; conditions: tested at 5 uM

Compared with CCc1cc(N[C@@H]2C[C@@H]3CC[C@H]2C3)n2nccc2n1, CN1[C@H](Cn2cncn2)C[C@@H]2CN(Cc3ccsc3)CC[C@@H]21 is higher in INHIBITION: -125% for the first, 38.2% for the second.

Going from Cc1ccc(C(=O)Nc2ccc(S(=O)(=O)/N=C3\CCCN3C)cc2)s1 to CCC(C)C(=O)Nc1ccc(CCN2CCOCC2)cc1 (stereo not drawn), the INHIBITION falls from -13.1% to -81%.

Going from CC(C)(C)n1nc(C2CC2)cc1C(=O)NC1CCN(CC(N)=O)CC1 to COCCOCC(=O)NC1CCN(c2ccccn2)CC1, the INHIBITION rises from -56.9% to -16.8%.

Compared with Cc1cccc(N2CCOCC3(C2)CN(c2ccccc2)C(=O)CO3)n1 (stereo not drawn), Cc1cccc(N2CCOCC3(C2)CN(c2ccoc2)C(=O)CO3)n1 (stereo not drawn) is higher in INHIBITION: -58.1% for the first, 66.9% for the second.

Going from Cc1cccc(N2CCOCC3(C2)CN(c2cncnc2)C(=O)CO3)n1 (stereo not drawn) to COc1cc(N2CCCC(CO)(Cc3ccccc3F)C2)ncn1 (stereo not drawn), the INHIBITION rises from -66.1% to -43.6%.

Compared with CCS(=O)(=O)NC[C@]12COC[C@H]1CN(Cc1ccsc1)C2, CCC1c2ccccc2CCN1CCCS(C)(=O)=O (stereo not drawn) is lower in INHIBITION: 19.6% for the first, -4.08% for the second.

Compared with CC(C)(CN1CCC(Cc2ccc(C(=O)O)cc2)C1)N1CCOCC1 (stereo not drawn), CC(=O)N1CCc2[nH]nc(C(=O)N3CCOCC3)c2C1 is lower in INHIBITION: -29.2% for the first, -75.4% for the second.

First: CCOc1ccc(Cl)cc1CNCCCn1ccnc1
Second: CCOc1c(CNCCCn2ccnc2)cc(Cl)cc1OC
The INHIBITION of the first is lower: 52.8% for the first, 66.5% for the second.

Going from O=C(CN1CCOc2ccc(Cl)cc21)NCCCn1ccnc1 to COCCCn1ccc(NC(=O)NCCCn2ccnc2)n1, the INHIBITION falls from -30.7% to -58.9%.

Compared with CCOc1ccc(CNCCCn2ccnc2)cc1OC, COc1cc(CNCCn2ccnc2)cc2c1OCO2 is lower in INHIBITION: -13.1% for the first, -86.4% for the second.

Compared with NC(=O)C1CCN(c2nc3nccc(-c4cccnc4)c3c(=O)[nH]2)CC1, NC(=O)C1CCN(c2nc3nccc(-c4ccncc4)c3c(=O)[nH]2)CC1 is lower in INHIBITION: -16.2% for the first, -23% for the second.

Compared with O=C(O)Cn1nc(C2CC2)c2c(-c3cccs3)ccnc21, O=c1[nH]c(NC2CCCC2)nc2nccc(-c3cccs3)c12 is higher in INHIBITION: -7.45% for the first, 56.6% for the second.

Compared with NC(=O)C1CCN(c2nc3nccc(-c4ccccc4)c3c(=O)[nH]2)CC1, O=c1[nH]c(NC2CCCC2)nc2nccc(-c3ccsc3)c12 is higher in INHIBITION: -99.6% for the first, 68.5% for the second.

Compared with c1ccc(COC[C@H]2CC[C@H]3[C@H](CCN3Cc3ccccn3)O2)nc1, O=C(NCC1CC1)[C@H]1C[C@H]2OCC[C@H]2N(CCc2ccccc2)C1 is lower in INHIBITION: -2.2% for the first, -62.8% for the second.

First: CCNc1cc2c(nn1)CCN(C(=O)c1ccnc(-n3ccnc3)c1)C2
Second: Cc1cc(C)n(CC2CCCN2C(=O)c2ccc3[nH]cnc3c2)n1 (stereo not drawn)
The INHIBITION of the first is higher: 43.9% for the first, -163% for the second.

Compared with CC(C)N1CCc2[nH]nc(C(=O)N3CCN(C)CC3)c2C1, CC(C)N1CCc2[nH]nc(C(=O)N3CCOCC3)c2C1 is higher in INHIBITION: 49.2% for the first, 55.6% for the second.

Compared with O=C(Nc1nc2c(s1)CNCC2)C1CC1, CCN1CCC(CNC(=O)c2cc(Cl)c[nH]2)CC1 is higher in INHIBITION: -117% for the first, -108% for the second.

Compared with CO[C@@H]1CN(c2ccccc2)S(=O)(=O)[C@@]12CCN(Cc1ccccc1)C2, O=C(NCC1CCN(CCc2ccccc2)C1)c1cc(Cl)c[nH]1 (stereo not drawn) is higher in INHIBITION: -32.5% for the first, 65.1% for the second.

Compared with CC(=O)N[C@@H]1CN(C2CCN(c3ccccc3F)CC2)C[C@H]1C(C)C, CC(=O)N[C@@H]1CN(C2CCN(c3cccc(C)c3C)CC2)C[C@H]1C(C)C is higher in INHIBITION: -24.8% for the first, 57.7% for the second.

First: CC(=O)N[C@@H]1CN(C2CCN(c3cccc(Cl)c3)CC2)C[C@H]1C(C)C
Second: COc1c(CNC2CCN(c3ccccn3)CC2)c(C(C)C)nn1C
The INHIBITION of the first is lower: -10.3% for the first, 1.28% for the second.

Going from CCOCC(=O)NCC(Cc1cccc(F)c1)N1CCCCC1=O (stereo not drawn) to CC(CNC1CCN(c2ccccn2)CC1)Oc1ccc(F)cc1 (stereo not drawn), the INHIBITION rises from -88% to 49.1%.

Compared with COc1ccc2nnc(CCCC(=O)NCCc3ccccn3)n2n1, COc1ccc(C(C)CCNC2CCN(c3ccccn3)CC2)cc1 (stereo not drawn) is higher in INHIBITION: -138% for the first, 68.2% for the second.

Going from CC(C)COCCNC1CCN(c2ccccn2)CC1 to c1ccc(N2CCC(NCCc3ccc(-n4cccn4)cc3)CC2)nc1, the INHIBITION falls from 61.2% to 39.6%.

Going from CC(C)(C)C(=O)N1CCC2(CNS(=O)(=O)c3cnccc3O2)C1 (stereo not drawn) to Cc1nc(NCC2CC2)nc2c1COCC21CCN(S(=O)(=O)C2CC2)C1 (stereo not drawn), the INHIBITION rises from -18.2% to 12.5%.

Going from CC(C)C(NCc1ccc(Cn2cncn2)cc1)c1ccccc1 (stereo not drawn) to CC(C)C(NCc1ccc(Cn2cncn2)cc1)c1ccc(F)cn1 (stereo not drawn), the INHIBITION falls from 50.1% to -59.5%.

Compared with COc1ccc(CNC(Cn2cncn2)c2ccccc2)cc1C (stereo not drawn), O=S(=O)(c1ccccc1)N1CCC2(CCCN2CC2CCCC2)C1 (stereo not drawn) is higher in INHIBITION: -102% for the first, 48% for the second.

COCCN1CCC(CNC(=O)c2cc(Cl)c[nH]2)CC1 gave an INHIBITION of -2.76%.
